Experimental data from the supplement of paper PMC6089552.
Screen size: about 3,200 compounds; about 300 (9.4%) showed activity. For the sample, actives were picked, then their nearest neighbours and some compounds at random.

System: A673/TR/shEF
Experiment: cell viability (LOESS-normalised, relative to median of negative controls) (log2 ratio); higher = more viable cells (less compound effect), active = hit call of the paper (over 3 MAD below the median)
Settings: treatment time: 72 h
How it was run: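 A673/TR/shEF Ewing sarcoma cells (1,500 per well, 384-well plates) were grown with or without doxycycline to induce EWS-FLI1 shRNA knockdown, starting 24 h before compounds. Library compounds at two or more concentrations, with DMSO controls, were added for three days. Cell viability was read by CellTiter-Glo luminescence on an Envision reader, then LOESS-corrected per plate, divided by the median of negative controls and log2-transformed. Hits were wells at least three median absolute deviations from the median of all screened wells.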

[1] = 0.103 µM, library screen: screen3, EWS-FLI1 expression: high (no doxycycline)
[2] = 0.103 µM, library screen: screen3, EWS-FLI1 expression: low (doxycycline-induced shRNA knockdown)
[3] = 0.308 µM, library screen: screen3, EWS-FLI1 expression: high (no doxycycline)
[4] = 0.308 µM, library screen: screen3, EWS-FLI1 expression: low (doxycycline-induced shRNA knockdown)
[5] = 0.926 µM, library screen: screen3, EWS-FLI1 expression: high (no doxycycline)
[6] = 0.926 µM, library screen: screen3, EWS-FLI1 expression: low (doxycycline-induced shRNA knockdown)
[7] = 2.8 µM, library screen: screen3, EWS-FLI1 expression: high (no doxycycline)
[8] = 2.8 µM, library screen: screen3, EWS-FLI1 expression: low (doxycycline-induced shRNA knockdown)
[9] = 8.3 µM, library screen: screen3, EWS-FLI1 expression: high (no doxycycline)
[10] = 8.3 µM, library screen: screen3, EWS-FLI1 expression: low (doxycycline-induced shRNA knockdown)
[11] = 25 µM, library screen: screen3, EWS-FLI1 expression: high (no doxycycline)
[12] = 25 µM, library screen: screen3, EWS-FLI1 expression: low (doxycycline-induced shRNA knockdown)
[13] = 0.25 µM, library screen: screen1, EWS-FLI1 expression: high (no doxycycline)
[14] = 0.25 µM, library screen: screen1, EWS-FLI1 expression: low (doxycycline-induced shRNA knockdown)
[15] = 2.5 µM, library screen: screen1, EWS-FLI1 expression: high (no doxycycline)
[16] = 2.5 µM, library screen: screen1, EWS-FLI1 expression: low (doxycycline-induced shRNA knockdown)
[17] = 0.25 µM, library screen: screen2, EWS-FLI1 expression: high (no doxycycline)
[18] = 0.25 µM, library screen: screen2, EWS-FLI1 expression: low (doxycycline-induced shRNA knockdown)
[19] = 2.5 µM, library screen: screen2, EWS-FLI1 expression: high (no doxycycline)
[20] = 2.5 µM, library screen: screen2, EWS-FLI1 expression: low (doxycycline-induced shRNA knockdown)
[21] = 0.025 µM, library screen: screen1, EWS-FLI1 expression: high (no doxycycline)
[22] = 0.025 µM, library screen: screen1, EWS-FLI1 expression: low (doxycycline-induced shRNA knockdown)
[23] = 25 µM, library screen: screen1, EWS-FLI1 expression: high (no doxycycline)
[24] = 25 µM, library screen: screen1, EWS-FLI1 expression: low (doxycycline-induced shRNA knockdown)

Measured: cell viability (log2)

C[N+]1(C)C2CC(OC(=O)C(O)(c3cccs3)c3cccs3)CC1C1OC12 (centres undefined)
inactive: [1] 0.0262 | [2] 0.0758 | [3] 0.0294 | [4] 0.0213 | [5] -0.023 | [6] 0.0295 | [7] 0.0205 | [8] 0.0567 | [9] 0.0784 | [10] 0.0507 | [11] 0.1 | [12] 0.116

COC(=O)C(C(C)=O)C(C)=O
inactive: [13] 0.0323 | [14] 0.0334 | [15] 0.0258 | [16] 0.125

CC(/C=C/C=C(\C)c1cc(C(C)(C)C)cc(C(C)(C)C)c1)=C\C(=O)O
inactive: [17] 0.134 | [18] 0.0751 | [19] 0.0952 | [20] 0.134

C=CCNC(=O)c1ccc(CN(c2cccc(Cl)c2)S(C)(=O)=O)cc1
inactive: [13] 0.0663 | [14] 0.0926 | [15] 0.107 | [16] 0.133

O=C(O)c1c2ccccc2cc2ccccc12
inactive: [13] 0.0833 | [14] 0.174 | [15] 0.112 | [16] 0.125

C[N+](C)(C)CCC(=O)c1cccc2ccccc12
active: [17] -0.0772 | [19] -0.524
inactive: [18] 0.0591 | [20] -0.0126

NCCC(=O)c1ccccc1N
inactive: [13] 0.0986 | [14] 0.0335 | [15] 0.167 | [16] 0.184

COC(=O)C[C@H]1C(C)(C)C(OC(C)=O)[C@]2(O)C=C3C(CC[C@]4(C)C3CC(=O)O[C@H]4c3ccoc3)C1(C)C2=O (some centres undefined)
inactive: [13] 0.102 | [14] 0.114 | [15] 0.0649 | [16] 0.0874

C[C@H](Cc1ccccc1)Nc1ncnc2c1ncn2[C@@H]1O[C@H](CO)[C@H](O)C1O (some centres undefined)
inactive: [17] 0.0269 | [18] 0.14 | [19] 0.0399 | [20] 0.136

COc1nc(N)nc2c1ncn2[C@@H]1O[C@H](CO)[C@@H](O)[C@@H]1O
inactive: [1] -0.0331 | [2] 0.0967 | [3] 0.111 | [4] 0.1 | [5] 0.0614 | [6] 0.133 | [7] 0.0686 | [8] 0.0525 | [9] 0.0218 | [10] 0.0206 | [11] 0.0232 | [12] 0.121

COc1ccc(C[C@@H](N)C(=O)N[C@H]2[C@@H](O)[C@H](n3cnc4c(N(C)C)ncnc43)O[C@@H]2CO)cc1
inactive: [13] 0.0185 | [14] -0.00341
active: [15] -1.82 | [16] -2

CN1/C(=C(\O)Nc2ccccn2)C(=O)c2ccccc2S1(=O)=O
inactive: [1] 0.0972 | [2] 0.122 | [13] -0.035 | [14] 0.0628 | [17] 0.14 | [18] 0.0798 | [3] 0.121 | [4] 0.145 | [5] 0.194 | [6] 0.0843 | [15] 0.139 | [16] 0.148 | [19] 0.135 | [20] 0.0591 | [7] 0.173 | [8] 0.0997 | [9] 0.146 | [10] 0.0703 | [11] 0.152 | [12] 0.0778

Nc1nc(Nc2ccccc2)nc2c1ncn2C1O[C@H](CO)[C@@H](O)[C@H]1O (some centres undefined)
inactive: [17] 0.161 | [18] 0.05 | [19] 0.213 | [20] -0.0193

Nc1cccc(-c2cc3c(Oc4cccc(O)c4)ncnc3[nH]2)c1
active: [11] -0.494 | [12] -0.321
inactive: [1] 0.136 | [2] 0.0102 | [3] 0.0422 | [4] 0.0346 | [5] 0.0247 | [6] 0.00411 | [7] -0.00369 | [8] 0.0285 | [9] -0.0241 | [10] 0.0796

O=C(O)C1(O)C[C@@H](O)C(O)[C@H](O)C1 (some centres undefined)
inactive: [13] 0.068 | [14] -0.0312 | [15] 0.121 | [16] -0.0156

CC(=O)O[C@H]1C[C@@H](OC(C)=O)C(C)(C)[C@@H]2C[C@@H](OC(C)=O)[C@]3(C)[C@H](CC[C@@]4(C)[C@H](c5ccoc5)OC(=O)[C@H]5O[C@@]534)[C@@]12C
inactive: [13] -0.0343 | [14] 0.0186 | [15] 0.075 | [16] 0.143

COc1cc(/C=C(\C#N)C(N)=O)cc(CSc2nc3ccccc3s2)c1O
inactive: [21] 0.119 | [22] 0.0154 | [13] 0.2 | [14] -0.0796 | [15] 0.0235 | [16] 0.0635 | [23] -0.058 | [24] -0.0713

N#CC(C#N)=C(N)/C(C#N)=C/c1ccc(O)cc1
inactive: [17] 0.137 | [18] 0.116 | [19] 0.199 | [20] 0.0447

N#CC(C#N)=C(N)/C(C#N)=C/c1cc(O)c(O)c(O)c1
active: [15] -0.312 | [23] -0.175
0.296: [13]
0.289: [21]
inactive: [22] -0.0659 | [14] -0.0126 | [17] 0.21 | [18] 0.0773 | [16] 0.0388 | [19] 0.23 | [20] 0.0527 | [24] 0.0813

N#CC(C#N)=C(N)/C(C#N)=C/c1ccc2[nH]ccc2c1
inactive: [22] 0.0769 | [13] 0.269 | [14] 0.0358 | [16] 0.0519 | [24] 0.0138
0.369: [21]
active: [15] -0.421 | [23] -0.203

CC(=O)Oc1ccc(O)cc1
inactive: [13] -0.0255 | [14] 0.056 | [15] 0.0239 | [16] 0.00436

COC1=CC(=O)OC(CCc2ccc(OC)c(OC)c2)C1 (centres undefined)
inactive: [13] 0.144 | [14] -0.00163 | [15] 0.181 | [16] 0.0406

COc1cc2occ(-c3ccc(O)cc3)c(=O)c2c(OC)c1O
inactive: [13] 0.0883 | [14] 0.0895 | [15] 0.108 | [16] 0.0533

O=c1cccc2cc(O)c(O)c(O)c2c1O
inactive: [13] -0.000737 | [14] -0.0453 | [15] 0.0367 | [16] 0.0294

COc1cc(OC)c2c(=O)c(OC)c(-c3ccc(OC)c(OC)c3)oc2c1
inactive: [13] 0.019 | [14] 0.0595 | [15] 0.0902 | [16] -0.0343

O=C1Cc2c([nH]c3ccc(Br)cc23)-c2ccccc2N1
inactive: [17] 0.148 | [18] 0.0907 | [19] 0.128 | [20] 0.118

O=C1Cc2c([nH]c3ccc([N+](=O)[O-])cc23)-c2ccccc2N1
active: [19] -0.122 | [20] -0.312
inactive: [17] 0.0426 | [18] 0.0802

O=c1c(-c2ccccc2)coc2cc(O)cc(O)c12
inactive: [13] -0.0366 | [14] 0.014 | [15] 0.0821 | [16] 0.099

CC(C)N1C(=O)/C(=C\c2ccco2)SC1=S
inactive: [13] 0.136 | [14] 0.0809 | [15] 0.114 | [16] 0.139

O=C(O[C@@H]1Cc2c(O)cc(O)cc2O[C@@H]1c1cc2cc([C@H]3Oc4cc(O)cc(O)c4C[C@H]3O)cc(=O)c(O)c2c(O)c1O)c1cc(O)c(O)c(O)c1
inactive: [13] 0.115 | [14] 0.032 | [15] 0.00601 | [16] -0.0597

COC(=O)c1cc(=O)c(O)c2c(O)c(O)ccc2c1
inactive: [13] 0.103 | [14] 0.0315 | [15] 0.145 | [16] 0.0325

COc1cc2cccc(OC)c(=O)c2c(OC)c1OC
inactive: [13] 0.0955 | [14] 0.0427 | [15] 0.109 | [16] 0.0214

COC(=O)c1cc(OC)c(=O)c2c(OC)c(OC)ccc2c1
active: [13] -0.0869
inactive: [14] 0.0503 | [15] 0.0906 | [16] -0.0346

COc1ccccc1NC(=O)C1=C(C)NC(=O)NC1c1cccc(Cl)c1 (centres undefined)
inactive: [13] 0.0986 | [14] 0.0367 | [15] 0.0178 | [16] 0.0125

CC(C)CCCCCOC(=O)COc1ccc(Cl)cc1Cl
inactive: [13] 0.0385 | [14] 0.102 | [15] 0.111 | [16] -0.0211

CC1(C)C2CC(=O)[C@]3(C)C(CC[C@@]4(C)[C@H](C(=O)O)OC(=O)C5OC543)[C@@]2(C)[C@@H](O)C[C@H]1O (some centres undefined)
inactive: [13] 0.0536 | [14] 0.0574 | [15] 0.0836 | [16] 0.107

Cc1cc(N2CCN(c3ncccn3)CC2)n2c(nc3ccccc32)c1C#N
inactive: [13] 0.119 | [14] 0.0784 | [15] 0.108 | [16] 0.0845

CC1(COc2ccc3c(c2)ncn3-c2ccc3cccc(N4CCC(N)CC4)c3n2)COC1
active: [9] -0.22 | [11] -1.66 | [12] -0.632
inactive: [1] -0.0477 | [2] -0.0112 | [3] 0.0251 | [4] 0.0104 | [5] 0.0241 | [6] 0.0302 | [7] 0.0311 | [8] 0.0382 | [10] -0.0084

COc1ccc(OC)c(CN2CCN(Cc3ccccc3F)CC2)c1
inactive: [13] 0.0715 | [14] 0.0693 | [15] 0.123 | [16] 0.0288

C=C1C2CCC3(C)C(c4ccoc4)OC(=O)CC13OC1CC(=O)C(C)(C)C(CC(=O)OC)C12C (centres undefined)
inactive: [13] 0.0862 | [14] 0.067 | [15] 0.0511 | [16] 0.0888
